Screens: PubChem BioAssay, several laboratories
Rows were chosen to be rich in hits. Some 2.2% of all compounds tested hit in one or more screens of this group.
aSyn 5UTR inh – 5' untranslated region of α-synuclein, MLPCN primary screen. alpha-synuclein 5'UTR reporter, inhibitor activity. inhibition, % (tested at 7.5 µM). actives 0.82% (n = 300,000). AID 1813; in the data active = inhibition above about 60%;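 note: H4 neuroglioblastoma cells stably carrying SNCA 5'UTR luciferase fusion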
KLF5 inhibitor – kruppel-like factor 5 inhibition; DLD-1 KLF5 promoter-luciferase reporter, luminescence; inhibition, % at 5 µM; actives 0.23% (n = 290,000);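 active = inhibition above a per-plate limit of that plate's mean compound inhibition plus 3 SD, cut at about 60% in these data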;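 note: higher means less KLF5 promoter-driven luciferase light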
APP 5UTR inh – APP translation inhibition; inhibition, % at 2 µM; SH-SY5Y APP 5'UTR-luciferase reporter, luminescence; actives 0.82% (n = 190,000);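 active = inhibition above a set limit, derived from the sample mean plus 3 SD, cut at about 45% in these data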
IEC-6 tox – IEC-6 cytotoxicity, counter-screen for KLF5 inhibitors. luminescence viability. inhibition, % at 5 µM. actives 0.78% (n = 290,000). AID 1825; in the data active = inhibition above about 22%
BaF3 tox – parental Ba/F3 viability inhibition as JAK2V617F counter-screen. CellTiter-Glo ATP luminescence. inhibition, % at 5.6 µM. actives 1.1% (n = 220,000);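 active = inhibition above a per-campaign cutoff, the mean inhibition of all tested compounds plus 3 SD, cut at about 27% in these data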
Ba/F3 V617F tox – lowers viability of Ba/F3 cells expressing EpoR and JAK2V617F; ATP luminescence; inhibition, % at 5.6 µM; actives 1.1% (n = 220,000); AID 1446;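 active = inhibition above the campaign mean plus 3 SD over all tested compounds, cut at about 24% in these data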;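 note: cytokine-independent growth of Ba/F3 cells driven by EpoR plus mutant JAK2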
A number is an active result; - = inactive; . = no result given.

SMILES	aSyn 5UTR inh	KLF5 inhibitor	APP 5UTR inh	IEC-6 tox	BaF3 tox	Ba/F3 V617F tox
CCOCCn1c(N2CCN(c3ccccc3)CC2)nc2c1c(=O)[nH]c(=O)n2C	-	-	-	-	53.6	-
CO/N=C\CC(=O)Nc1ccc(Oc2ccccc2)cc1	-	-	68	-	-	-
Cc1c(Cc2ccccc2)c(=O)oc2cc(O)ccc12	-	-	.	-	-	-
COC(=O)c1c(NC(=O)COc2ccc(Cl)cc2)sc2c1CC(C)(C)NC2(C)C	83	-	.	-	.	.
CCCn1c(CN(Cc2ccccc2)Cc2ccccc2)nc2c1c(=O)n(C)c(=O)n2C	-	-	-	-	-	-
CC1SCC(NC(=O)c2cccc(Cl)c2)CS1 (centres undefined)	-	-	.	-	-	-
CN1CCN(C2Cc3ccccc3Sc3cc(C(F)(F)F)ccc32)CC1 (centres undefined)	-	.	.	.	.	.
CCOc1ccc(/C=N/NC(=O)c2[nH]c3ccc(C)cc3c2C)cc1	-	-	.	-	.	.
NC(=O)c1nsc(C(=O)N(CC(=O)NC2CCCCC2)Cc2ccc(F)cc2)c1N	-	-	.	-	.	.
NC(=O)COC(=O)CC(NC(N)=O)c1ccc(Cl)cc1 (centres undefined)	-	-	-	-	-	-
OC1(c2cccs2)CN(c2ccccc2)C2=[N+]1CCCC2 (centres undefined)	-	-	-	-	-	-
Cc1ccc(C#N)c(SCc2cc3c(cc2Cl)OCO3)n1	-	-	-	-	-	-
Cc1nc(NC2=NCN(CC3CCCO3)CN2)nc2ccccc12 (centres undefined)	.	-	-	-	34	38
O=C(N/N=C\c1cc(Cl)ccc1O)c1ccc(S(=O)(=O)N2CCCCC2)cc1	112.5	-	73.0	-	-	-
C(=C1/CCCC2=C1Nc1ncnn1C2c1ccccc1)/c1ccccc1 (centres undefined)	-	-	-	26.4	54.2	54.9
Cc1ccc(C)c(N2CCN(C(=O)c3ccc(Cl)c(NC4=NC5CS(=O)(=O)CC5S4)c3)CC2)c1 (centres undefined)	-	-	.	-	.	.
Cc1cc(=O)[nH]c(N=N/C(=N/Nc2ccccc2C)c2ccccc2)n1	82	-	-	-	-	-
Cc1ccc(NS(=O)(=O)c2ccc(C(=O)N3CCN(c4ncccn4)CC3)cc2)cc1	-	-	-	-	27.9	-
O=C(CN(C(=O)c1csnn1)c1cccc(Cl)c1)NCCc1ccccc1	-	-	.	-	.	.
CCCCc1c(CCC)c(=N)c2ccccc2n1C	-	-	-	-	68	76
CC1=CC(C)(C)N(S(=O)(=O)c2ccc(C)cc2)c2ccc(C)cc21	-	-	50	-	37	51
S=C(NCC1COc2ccccc2O1)Nc1ccccc1 (centres undefined)	-	-	-	-	-	-
CCOc1ccc(N=Nc2cc(C(C)C)ccc2O)cc1	-	-	-	-	-	-
CCOCCOC(=O)c1[nH]c2c(c1C)C(=O)CC(c1cccs1)C2 (centres undefined)	84.6	76.8	92.9	87.1	79.5	80.5
COc1ccc(Nc2nc(-c3c(C)nc4ncccn34)cs2)cc1	.	84	94	86	83	83
SMILES	aSyn 5UTR inh	KLF5 inhibitor	APP 5UTR inh	IEC-6 tox	BaF3 tox	Ba/F3 V617F tox
O=C(NNC(=O)c1ccc[nH]1)c1cc(Cl)cc(Cl)c1	-	-	.	-	.	.
CC(=O)N(C(C)=O)c1ncc2c([nH]c3ccccc32)c1C#N	64.8	-	-	-	-	-
CN(C)CCNC(=O)Cn1ccc2cc(S(=O)(=O)N3CCCCC3)ccc21	-	-	.	-	.	.
CC1=NN(C(N)=S)C(=O)C1N=Nc1ccc(F)cc1 (centres undefined)	-	-	.	-	.	.
O=C1CN(S(=O)(=O)c2cccc(Cl)c2Cl)c2ccccc2N1	-	-	.	-	.	.
CCOC(=O)c1cc(-c2c(Cl)cccc2Cl)no1	-	-	.	-	-	-
CC1(C)CC(=O)c2sc(NC(=O)CN3CCCCC3)nc2C1	-	-	54	-	-	-
Cc1ccc(CSCC(=O)NCc2cccs2)cc1	-	-	-	-	-	-
O=C(Nc1ccccc1Sc1ccccc1)C1CCCO1 (centres undefined)	-	-	48.7	-	-	-
Cc1ccc(C(=O)NCCc2ccccc2)cc1	71.1	-	.	-	.	.
COc1ccc2cc1Oc1ccc(cc1)C[C@H]1c3c(cc4c(c3Oc3cc5c(cc3OC)CCN(C)[C@@H]5C2)OCO4)CCN1C	109	.	.	.	.	.
O=c1[nH]c2ccccc2n1C1CCCCC1	-	-	64.1	-	-	-
